We go through 6 compounds from PubChem BioAssay (NCATS).

The nature of assay [1]: P-glycoprotein substrates identified in KB-3-1 adenocarcinoma cell line, qHTS therapeutic library screen (AID 1346986). Note: nearly all actives have a fitted effect of over 60% in size.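 Note: potency is the fitted concentration of half-maximal effect; potency is for cytotoxicity meaning loss of cell viability.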 In outline: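 Viability by CellTiter-Glo after 72 h compound exposure at 37 degree C, 5% CO2. Cytotoxic call: curve class -1.1 to -2.4, maximum response >50%, AC50 < 10 uM, compared across KB-3-1 and P-gp-overexpressing KB-8-5-11.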
Background: In qHTS, concentration-response curves come from the screen itself.

Assay [2] can be described thus: P-glycoprotein substrates identified in KB-8-5-11 adenocarcinoma cell line, qHTS therapeutic library screen (AID 1346987). Note: nearly all actives have a fitted effect of over 65% in size. Note: potency is the fitted concentration of half-maximal effect. In outline:
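In this qHTS, P-gp-rich KB-8-5-11 cells received library compounds across a concentration range. Viability was quantified by luminescence after 72 h at 37 degree C.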

Assay [3] in a line: qHTS to identify inhibitors of the type 1 interferon - major histocompatibility complex class I in skeletal muscle: primary screen against the NCATS Mechanism Interrogation Plate v5.0 (MIPE) Libary (AID 1347411).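 Note: plate controls were vehicle for no effect and reference inhibitor for full effect; nearly all actives have a fitted effect of over 65% in size.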 In outline: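 HLA-B HiBit myoblasts, dexamethasone-free medium + 4 ng/ml IFN-b, 24 h compound, 11-pt 1:3 from 46 uM final. Readout: Nano-Glo HiBiT lytic luminescence after 10 min lysis, RT.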

Assay [4] is described as follows: Primary qHTS for inhibitors of nuclear receptor binding SET domain protein 2 (NSD2) in an isogenic RCH-ACV NSD2 p.E1099K mutant (9B) (AID 1645876). Note: nearly all actives have a fitted effect of over 70% in size. Note: potency is the fitted concentration of half-maximal effect.
Assay [5] is described as follows: Primary qHTS for inhibitors of nuclear receptor binding SET domain protein 2 (NSD2) in an RCH-ACV wild type WT cells (2C) (AID 1645877). Note: nearly all actives have a fitted effect of over 70% in size. Note: potency is the fitted concentration of half-maximal effect.
Assay [6] addresses Glutathione peroxidase 1 (Homo sapiens) (UniProt P07203). The assay is described as follows: Primary qHTS Assay for Inhibitors of Recombinant Selenoprotein Glutathione Peroxidase 1 (GPX1) (AID 1845191). Note: nearly all actives have a fitted effect of over 65% in size. The method in brief: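 GR-coupled readout: NADPH consumption tracked by fluorescence, ex 340/em 450 nm, at t=0 and after 15 min at RT. Final mix 10 nM GPX1, 1 mM GSH, 0.5 mM CHP, 0.5 mM NADPH, 100 nM GR, 0.01% BSA, following 30 min enzyme–compound preincubation.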

In assay [7] the target is Phospholipid hydroperoxide glutathione peroxidase GPX4 (Homo sapiens) (UniProt P36969). The assay is described as follows: Primary qHTS Assay for Inhibitors of Recombinant Selenoprotein Glutathione Peroxidase 4 (GPX4) (AID 1845192). Note: % is set by controls: 0 for no effect and ±100 for the full control effect; nearly all actives have a fitted effect of over 65% in size. To be noted: outcome: dose series up to 50 µM unless noted. The method in brief:
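Steps: GPX4 plus compound, 30 min RT; add GR/GSH/NADPH master mix; start with cumene hydroperoxide; read 340/450 nm fluorescence at 0 and 15 min. Finals were 200 nM GPX4, 1 mM GSH, 0.5 mM CHP, 0.5 mM NADPH, 100 nM GR.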

The nature of assay [8]: qHTS drug screen for cell cycle checkpoint inhibitors in PARPi-resistant BRCA-mutant ovarian cancer cell lines. (AID 1963452; calls by dose curve). The settings on record: PEO1/OlaR viability, CellTiter-Glo luminescence, 96 h, stronger effect = lower value. The method in brief: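 PEO1, PEO4 and PEO1/OlaR ovarian cancer cells, 600 per well, exposed 96 h at 37C to a dilution series. Viability read by CellTiter-Glo luminescence, normalized to DMSO and empty wells; activity summarized as Z-AUC.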

Assay [9] concerns the target Calcium and integrin-binding protein 1 (Homo sapiens) (UniProt Q99828). The assay is described as follows: Primary qHTS for Identification of Calcium Integrin Binding Protein 1 (CIB1) Competitor (AID 1508620). Note: top concentration of the series differs between compounds; % is set by controls: 0 for no effect and ±100 for the full control effect. In outline: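 Fluorescence polarization competition: GST-tagged CIB1 (1 uM final) preincubated with compound 15 min at room temperature, then FITC-labelled alphaIIb peptide (100 nM final) added. After 15 min at room temperature, polarization read at Ex 480/Em 540.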

Assay [10] concerns the target N-terminal Xaa-Pro-Lys N-methyltransferase 1 (Homo sapiens) (UniProt Q9BV86). The assay is described as follows: Confirmatory qHTS for Inhibitors of N-terminal methyltransferase 1 (NTMT1): MTaseGlo Assay (AID 1645874). The method in brief:
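Enzyme mix (125 nM NTMT1, 100 uM SAM) + compound, 15 min RT; + 1 uM SPKRIA, 30 min RT, dark; MTase-Glo reagent 30 min, detection solution 30 min; luminescence. % inhibition vs no-enzyme/DMSO controls, 4-parameter Hill fit.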

In assay [11] the target is Catechol O-methyltransferase (Homo sapiens) (UniProt P21964). The assay is described as follows: Confirmatory Screen for Target Class Profiling of Small Molecule Inhibitors of Methyltransferases (AID 1745852; calls by dose curve; note: potency is the fitted concentration of half-maximal effect). The settings on record: MTase-Glo luminescence, SAH detection, recombinant enzyme; measured here: COMT max response; stronger effect = lower value.
In assay [12] the target is Guanidinoacetate N-methyltransferase (Homo sapiens) (UniProt Q14353). Described as above. To be noted: activity change, negative = inhibition: at 57.3 µM (top of the series) unless noted.
The target of assay [13] is Nicotinamide N-methyltransferase (Homo sapiens) (UniProt P40261). The assay is described as above. The settings on record: MTase-Glo luminescence, SAH detection, recombinant enzyme; measured here: NNMT max response; stronger effect = lower value.
In assay [14] the target is Phenylethanolamine N-methyltransferase (Homo sapiens) (UniProt P11086). Described as above. The settings on record: MTase-Glo luminescence, SAH detection, recombinant enzyme; measured here: PNMT max response; stronger effect = lower value.
Assay [15] in a line: qHTS for Inhibitors of Ubiquitin-specific Protease USP2a Using CHOP2 as the Reporter: K633 Counterscreen (AID 652168). Note: % of control where 0% means no effect. In outline: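 Detection-system control: fluorescence of K48-linked DiUb-4IQF substrate (100 nM as added) tracked over time, Ex 525/Em 598, with pinned compounds and no enzyme, in pH 8 Tris buffer containing beta-mercaptoethanol and 0.05% Chaps.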
The nature of assay [16]: qHTS for Inhibitors of Ubiquitin-specific Protease USP2a Using CHOP2 as the Reporter: Cytotox Assay (AID 652170).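 Note: HCT116 human colon cancer cells at 600 per well; plate controls were DMSO-treated cells for no effect and wells without cells for full effect; nearly all actives have a fitted effect of over 70% in size.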 The method in brief:
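Cytotoxicity read as ATP luminescence (CellTiter-Glo) after 72 hr compound treatment at 37 deg C. Cells: HCT116, 600/well in DMEM plus 10% FBS. Normalization between DMSO-treated cells and cell-free wells.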

Assay [17] addresses Ubiquitin carboxyl-terminal hydrolase 2 (Homo sapiens) (UniProt O75604). The assay is described as follows: qHTS for Inhibitors of Ubiquitin-specific Protease USP2a Using CHOP2 as the Reporter: K484 Substrate (AID 652173).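 Note: cleavage of internally quenched K48 di-ubiquitin substrate measured as rising fluorescence over time; potency is the fitted concentration of half-maximal effect; nearly all actives have a fitted effect of over 70% in size.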 The settings on record: USP2 cleavage of DiUb K48 IQF substrate, fluorescence. The method in brief: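 Kinetic fluorescence (Ex 525/Em 598) tracked cleavage of an internally quenched K48 di-ubiquitin substrate, added as a 100 nM solution. The enzyme was added as a 5 nM USP2 solution before compound pinning, with no-enzyme controls. Buffer: Tris pH 8, beta-mercaptoethanol, CHAPS.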

Results filed as inconclusive are left out. Calls of active or inactive are those of the source. Unless noted, calls come from the whole dose curve; as a rule, active = well fitted curve in the direction sought with a large enough effect; inconclusive = small, poorly fitted or top-dose-only effect, or another doubt; inactive = no such curve, though single readings can be large; an effect the other way counts as inactive or inconclusive.

Glutathione peroxidase 1 (Homo sapiens), sequence (P07203 whole entry, looked up): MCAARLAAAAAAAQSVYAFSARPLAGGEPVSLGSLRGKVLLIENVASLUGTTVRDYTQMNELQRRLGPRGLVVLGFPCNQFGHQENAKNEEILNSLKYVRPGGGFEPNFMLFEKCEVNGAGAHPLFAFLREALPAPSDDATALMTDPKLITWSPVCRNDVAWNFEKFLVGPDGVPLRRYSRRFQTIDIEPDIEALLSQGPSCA
Calcium and integrin-binding protein 1 (Homo sapiens), sequence (Q99828 whole entry, looked up): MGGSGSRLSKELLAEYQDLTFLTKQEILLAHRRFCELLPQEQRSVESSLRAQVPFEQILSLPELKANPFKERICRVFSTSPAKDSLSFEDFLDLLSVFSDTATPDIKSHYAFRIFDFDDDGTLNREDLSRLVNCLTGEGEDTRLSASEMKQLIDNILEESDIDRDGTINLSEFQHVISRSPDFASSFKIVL
Nicotinamide N-methyltransferase (Homo sapiens), sequence (P40261 whole entry, looked up): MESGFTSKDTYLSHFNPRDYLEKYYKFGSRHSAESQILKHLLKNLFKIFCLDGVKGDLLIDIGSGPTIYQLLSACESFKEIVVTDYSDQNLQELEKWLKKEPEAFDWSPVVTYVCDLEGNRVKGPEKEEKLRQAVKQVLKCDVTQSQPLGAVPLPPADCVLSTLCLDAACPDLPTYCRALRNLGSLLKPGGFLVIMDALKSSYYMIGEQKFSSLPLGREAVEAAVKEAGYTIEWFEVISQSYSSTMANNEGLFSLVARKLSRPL
N-terminal Xaa-Pro-Lys N-methyltransferase 1 (Homo sapiens), sequence (Q9BV86 whole entry, looked up): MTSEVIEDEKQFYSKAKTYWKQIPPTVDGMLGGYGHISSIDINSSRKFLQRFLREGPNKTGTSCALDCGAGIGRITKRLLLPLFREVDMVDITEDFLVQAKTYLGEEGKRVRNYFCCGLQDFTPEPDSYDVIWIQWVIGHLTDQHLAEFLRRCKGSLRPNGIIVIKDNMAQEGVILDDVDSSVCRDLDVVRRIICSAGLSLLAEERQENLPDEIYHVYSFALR
Ubiquitin carboxyl-terminal hydrolase 2 (Homo sapiens), sequence (O75604 whole entry, looked up): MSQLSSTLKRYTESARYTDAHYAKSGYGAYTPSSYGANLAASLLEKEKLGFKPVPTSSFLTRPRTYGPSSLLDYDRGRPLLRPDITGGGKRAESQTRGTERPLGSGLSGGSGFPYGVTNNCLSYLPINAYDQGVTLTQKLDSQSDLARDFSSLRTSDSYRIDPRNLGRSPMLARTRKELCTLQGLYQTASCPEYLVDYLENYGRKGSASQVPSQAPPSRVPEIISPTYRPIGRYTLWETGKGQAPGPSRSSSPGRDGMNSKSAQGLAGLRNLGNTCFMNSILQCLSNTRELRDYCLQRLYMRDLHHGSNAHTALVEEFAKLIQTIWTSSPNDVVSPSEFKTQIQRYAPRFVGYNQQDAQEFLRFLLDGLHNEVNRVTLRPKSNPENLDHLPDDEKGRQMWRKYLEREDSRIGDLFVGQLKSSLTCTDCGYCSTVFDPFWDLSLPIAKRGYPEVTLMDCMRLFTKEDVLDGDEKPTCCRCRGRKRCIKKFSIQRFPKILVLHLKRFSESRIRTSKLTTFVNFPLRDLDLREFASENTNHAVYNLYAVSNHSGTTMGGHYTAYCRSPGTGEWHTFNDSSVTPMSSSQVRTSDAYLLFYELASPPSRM
Phenylethanolamine N-methyltransferase (Homo sapiens), sequence (P11086 whole entry, looked up): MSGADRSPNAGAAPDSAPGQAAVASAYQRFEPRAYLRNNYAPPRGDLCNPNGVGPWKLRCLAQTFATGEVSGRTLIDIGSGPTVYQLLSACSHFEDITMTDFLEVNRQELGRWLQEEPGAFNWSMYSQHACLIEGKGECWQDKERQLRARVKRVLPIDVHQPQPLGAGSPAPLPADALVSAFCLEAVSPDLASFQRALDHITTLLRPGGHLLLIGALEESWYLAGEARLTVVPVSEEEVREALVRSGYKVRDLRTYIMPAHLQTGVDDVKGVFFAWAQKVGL
Phospholipid hydroperoxide glutathione peroxidase GPX4 (Homo sapiens), sequence (P36969 whole entry, looked up): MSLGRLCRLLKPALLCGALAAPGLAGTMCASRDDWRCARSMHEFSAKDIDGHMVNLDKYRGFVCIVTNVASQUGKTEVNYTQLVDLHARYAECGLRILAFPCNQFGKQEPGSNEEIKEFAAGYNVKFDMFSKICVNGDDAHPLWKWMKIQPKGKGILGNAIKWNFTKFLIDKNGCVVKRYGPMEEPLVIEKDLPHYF
Catechol O-methyltransferase (Homo sapiens), sequence (P21964 whole entry, looked up): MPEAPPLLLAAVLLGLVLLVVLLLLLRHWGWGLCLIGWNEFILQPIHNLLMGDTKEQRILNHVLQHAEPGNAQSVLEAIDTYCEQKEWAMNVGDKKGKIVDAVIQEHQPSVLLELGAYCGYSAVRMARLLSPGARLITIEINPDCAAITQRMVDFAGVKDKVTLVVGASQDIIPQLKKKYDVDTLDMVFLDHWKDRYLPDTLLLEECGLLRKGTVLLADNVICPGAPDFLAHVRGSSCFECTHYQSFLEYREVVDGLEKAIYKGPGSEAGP

In the case of `CC(C)C(N)C(=O)OCC(CO)OCn1cnc2c(=O)[nH]c(N)nc21` (configuration not stated), the Potency entry in assay [1], in assay [2], in assay [3], in [4], in assay [5] and in assay [6] was “inactive” in each case. Moreover, the Potency entry in [7] is “inactive”. The values for the Z-AUC in assay [8], in [8] (measured here: PEO1 parental Z-AUC) and in [8] (measured here: PEO4 Z-AUC) were 0.614 (inactive), 1.06 and 1.36, respectively.
With `O=C1CCCC2=C1C(c1ncccc1Br)N=C(Nc1nc3ccccc3o1)N2` (configuration not stated), the Potency entry in [1], in assay [2] and in [6] was “inactive” in each case. For the same compound, the outcome in assay [9] is “inactive”.
For `Cc1cc(Nc2nc(NC(C)c3ccc(F)cc3)c(C#N)cc2F)n[nH]1` (configuration not stated), the Potency in [1] was 0.164 µM (active); in assay [2], 0.731 µM (active); in [4], 0.92 µM (active); in assay [5], 0.731 µM (active).
As for `Cc1nc(CN(C)c2ncnc3ccc(-c4ccc5c(c4)OCO5)cc23)cs1`, the Potency is 16.4 µM (active) in assay [1]; 20.6 µM (active) in assay [2]; 4.26 µM (active) in [10]; 8.2 µM (active) in [4]; 9.2 µM (active) in assay [5]; 19.2 µM (active) in assay [12]. The outcome in assay [9] was “inactive”. Moreover, the activity is -89.6% in assay [11], -80.4% in assay [13] and -90.3% in assay [14]. Also, the Potency entry in assay [6] was “inactive”.
On to `Clc1ccc2ncc(-c3cccc(NC4CCNCC4)n3)n2c1`, for which the Potency in assay [1] is 3.66 µM (active); in assay [2] it was 16.4 µM (active); in [4] it was 0.366 µM (active); in [5], 0.259 µM (active). Further, the outcome in assay [9] is “inactive”. For the same compound, the Potency entry in [6] is “inactive”.
Turning to `O=C(Nc1ccc(S(=O)(=O)Nc2nccs2)cc1)c1cc(-c2ccccc2)nc2ccccc12`, the outcome in assay [15], in [16] and in [9] was “inactive” each time. Further, the Potency in [17] is 1.37 µM (active). Besides, the Potency result in assay [1], in assay [2] and in [6] was “inactive” in each case.
